# Data taken from PubChem BioAssay (NCATS).
# Inconclusive results are not listed. A call without a number means that no potency is given here. The source made the active and inactive calls. Unless noted, the call rests on the fitted dose curve; in most records, active means well fitted curve in the direction sought with a large enough effect; inconclusive means small, poorly fitted or top-dose-only effect, or another doubt; inactive means no such curve, though single readings can be large; an effect the other way counts as inactive or inconclusive.
# Columns and labels:
# [1] = molecular target: Rap guanine nucleotide exchange factor 3 (Homo sapiens) (UniProt O95398); assay: Confirmatory qHTS for antagonist of cAMP-regulated guanine nucleotide exchange factor 3 (EPAC1) (AID 1645880); further: nearly all actives have a fitted effect of over 55% in size
# Sequence of Rap guanine nucleotide exchange factor 3 (Homo sapiens) (O95398 whole entry, looked up): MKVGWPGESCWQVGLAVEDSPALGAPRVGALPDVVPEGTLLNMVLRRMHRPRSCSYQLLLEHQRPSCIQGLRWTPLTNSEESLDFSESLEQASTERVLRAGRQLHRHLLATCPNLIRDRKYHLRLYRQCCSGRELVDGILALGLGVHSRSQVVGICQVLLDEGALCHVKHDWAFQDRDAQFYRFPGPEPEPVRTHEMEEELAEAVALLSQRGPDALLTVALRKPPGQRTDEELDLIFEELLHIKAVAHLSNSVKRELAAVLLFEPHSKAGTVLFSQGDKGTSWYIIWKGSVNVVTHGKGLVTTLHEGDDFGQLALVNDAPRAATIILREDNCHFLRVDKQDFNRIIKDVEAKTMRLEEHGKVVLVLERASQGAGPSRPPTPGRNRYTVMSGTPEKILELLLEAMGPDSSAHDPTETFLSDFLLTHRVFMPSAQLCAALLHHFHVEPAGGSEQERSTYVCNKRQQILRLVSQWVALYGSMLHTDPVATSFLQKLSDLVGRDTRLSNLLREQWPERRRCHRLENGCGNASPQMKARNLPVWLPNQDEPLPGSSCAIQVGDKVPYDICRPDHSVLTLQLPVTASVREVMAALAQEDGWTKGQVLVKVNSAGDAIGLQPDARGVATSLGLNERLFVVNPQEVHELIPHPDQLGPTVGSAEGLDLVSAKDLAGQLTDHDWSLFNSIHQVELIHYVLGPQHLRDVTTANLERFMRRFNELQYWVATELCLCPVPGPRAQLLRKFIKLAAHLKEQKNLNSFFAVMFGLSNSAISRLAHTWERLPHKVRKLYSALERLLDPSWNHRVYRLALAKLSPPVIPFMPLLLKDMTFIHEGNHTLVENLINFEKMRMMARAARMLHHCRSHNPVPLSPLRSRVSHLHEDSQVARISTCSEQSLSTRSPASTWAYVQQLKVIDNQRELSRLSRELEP
# How it was run: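 Nucleotide exchange uses 100 nM EPAC1, 250 nM RAP1B-BODIPY-GDP and 50 uM GDP, with compounds in a concentration-titration series. After 5 min at room temperature, fluorescence (480 nm ex/540 nm em) is read every 5 min for 30 min. Data are normalized to control ATA and DMSO.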
# [2] = molecular target: Rap guanine nucleotide exchange factor 3 (Homo sapiens) (UniProt O95398); assay: Confirmatory qHTS for agonist of cAMP-regulated guanine nucleotide exchange factor 3 (EPAC1) (AID 1645881);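 further: EPAC1 catalysed release of BODIPY-GDP from Rap1B seen as fluorescence loss; nearly all actives have a fitted effect of over 75% in size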
# [3] = molecular target: Rap guanine nucleotide exchange factor 4 (Homo sapiens) (UniProt Q8WZA2); assay: Confirmatory qHTS for antagonist of cAMP-regulated guanine nucleotide exchange factor 4 (EPAC2) (AID 1645885); further: nearly all actives have a fitted effect of over 25% in size
# Sequence of Rap guanine nucleotide exchange factor 4 (Homo sapiens) (Q8WZA2 whole entry, looked up): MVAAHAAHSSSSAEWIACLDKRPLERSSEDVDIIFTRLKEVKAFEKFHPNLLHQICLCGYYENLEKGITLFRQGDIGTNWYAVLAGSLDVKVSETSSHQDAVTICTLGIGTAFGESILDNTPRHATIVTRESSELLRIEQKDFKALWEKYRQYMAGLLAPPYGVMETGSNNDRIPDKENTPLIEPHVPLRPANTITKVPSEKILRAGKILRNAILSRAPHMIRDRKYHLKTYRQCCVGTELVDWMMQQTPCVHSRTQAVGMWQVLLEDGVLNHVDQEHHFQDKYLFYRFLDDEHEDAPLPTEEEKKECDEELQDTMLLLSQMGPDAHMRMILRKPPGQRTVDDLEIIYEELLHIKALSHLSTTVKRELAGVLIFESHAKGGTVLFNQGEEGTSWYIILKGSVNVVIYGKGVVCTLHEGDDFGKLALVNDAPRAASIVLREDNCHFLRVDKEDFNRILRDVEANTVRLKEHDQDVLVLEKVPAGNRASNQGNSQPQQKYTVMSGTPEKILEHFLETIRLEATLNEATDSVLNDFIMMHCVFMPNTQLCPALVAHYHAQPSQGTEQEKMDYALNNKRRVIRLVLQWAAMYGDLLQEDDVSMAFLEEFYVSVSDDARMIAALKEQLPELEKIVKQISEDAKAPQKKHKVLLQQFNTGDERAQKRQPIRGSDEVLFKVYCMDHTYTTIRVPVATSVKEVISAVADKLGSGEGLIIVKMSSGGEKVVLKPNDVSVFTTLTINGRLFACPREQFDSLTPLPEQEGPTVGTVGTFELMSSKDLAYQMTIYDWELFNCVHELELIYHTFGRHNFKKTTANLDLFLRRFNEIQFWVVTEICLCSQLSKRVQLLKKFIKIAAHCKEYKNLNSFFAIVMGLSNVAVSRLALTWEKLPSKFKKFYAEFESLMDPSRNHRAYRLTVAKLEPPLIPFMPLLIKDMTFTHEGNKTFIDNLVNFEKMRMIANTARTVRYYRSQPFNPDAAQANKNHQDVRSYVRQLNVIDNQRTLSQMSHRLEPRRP
# [4] = qHTS profiling for inhibitors of Plasmodium falciparum (3D7) proliferation (AID 743322);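 further: infected erythrocytes exposed to compound for 72 h before lysis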; conditions: P. falciparum 3D7 proliferation; at 28.7 µM (top of the series)
# How it was run: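 Erythrocytes infected with P. falciparum (0.3% parasitemia, 2.5% hematocrit) incubated with compounds 72 h at 37 C, 5% CO2. Lysis with saponin/Triton buffer containing SYBR Green I, overnight at room temperature in the dark; DNA fluorescence (485/535 nm) normalised to 0.29 uM artemisinin and DMSO.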
# [5] = qHTS profiling for inhibitors of Plasmodium falciparum (DD2) proliferation (AID 743323; call rule not given here); conditions: lower = more inhibition; at 28.7 µM (top of the series)
# How it was run: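 P. falciparum Dd2-infected erythrocytes (0.3% parasitemia, 2.5% hematocrit) exposed 72 h at 37 C, 5% CO2. Lysis with SYBR Green, overnight at room temperature, fluorescence 485/535 nm; normalized to 0.29 uM artemisinin and DMSO.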
# [6] = qHTS profiling for inhibitors of Plasmodium falciparum (HB3) proliferation (AID 743324); conditions: Plasmodium falciparum HB3 blood-stage proliferation; at 28.7 µM (top of the series)
# How it was run: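 P. falciparum HB3 grown in erythrocytes (0.3% parasitemia, 2.5% hematocrit final) with compound for 72 h at 37 C, 5% CO2. Parasite DNA detected by SYBR Green after saponin/triton lysis overnight; normalized to 0.29 uM artemisinin and DMSO.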
# [7] = molecular target: Estrogen receptor (Homo sapiens) (UniProt P03372); assay: qHTS assay for small molecule antagonists of estrogen receptor alpha signaling (AID 588513; active means well fitted curve in the direction sought with a large enough effect in the signal ratio, with a control signal flat, not every such curve was filed as active; the % refers to the signal ratio)
# Sequence of Estrogen receptor (Homo sapiens) (P03372 whole entry, looked up): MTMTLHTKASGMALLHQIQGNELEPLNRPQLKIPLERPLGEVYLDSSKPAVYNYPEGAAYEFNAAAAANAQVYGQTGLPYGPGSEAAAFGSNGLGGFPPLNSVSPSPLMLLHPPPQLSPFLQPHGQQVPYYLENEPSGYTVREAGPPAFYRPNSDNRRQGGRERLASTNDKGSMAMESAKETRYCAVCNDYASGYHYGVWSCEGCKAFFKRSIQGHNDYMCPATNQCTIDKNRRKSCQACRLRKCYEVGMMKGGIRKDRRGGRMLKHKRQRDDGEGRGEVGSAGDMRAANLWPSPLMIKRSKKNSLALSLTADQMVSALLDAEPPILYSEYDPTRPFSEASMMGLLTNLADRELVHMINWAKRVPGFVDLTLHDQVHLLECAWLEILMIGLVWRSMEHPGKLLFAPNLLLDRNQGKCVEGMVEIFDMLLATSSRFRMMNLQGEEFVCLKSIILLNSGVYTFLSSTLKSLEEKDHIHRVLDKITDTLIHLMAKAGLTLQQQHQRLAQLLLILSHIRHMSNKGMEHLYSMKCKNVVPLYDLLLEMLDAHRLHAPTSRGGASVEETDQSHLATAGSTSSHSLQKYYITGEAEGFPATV
# How it was run: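 Antagonist mode: inhibition of 0.5 nM 17-beta-estradiol-driven beta-lactamase reporter in HEK 293 ER-alpha-UAS-bla cells, 18 h at 37C, CCF4 readout after 2 h at RT. Normalised to estradiol and DMSO; titration fitted to Hill.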
# [8] = molecular target: Bile acid receptor (Homo sapiens) (UniProt Q96RI1); assay: qHTS assay for small molecule agonists of farnesoid X receptor signaling (AID 588527; calls by dose curve); conditions: HEK293T FXR-UAS-bla, beta-lactamase ratio, 16 h; activation: stronger effect = higher value
# Sequence of Bile acid receptor (Homo sapiens) (Q96RI1 whole entry, looked up): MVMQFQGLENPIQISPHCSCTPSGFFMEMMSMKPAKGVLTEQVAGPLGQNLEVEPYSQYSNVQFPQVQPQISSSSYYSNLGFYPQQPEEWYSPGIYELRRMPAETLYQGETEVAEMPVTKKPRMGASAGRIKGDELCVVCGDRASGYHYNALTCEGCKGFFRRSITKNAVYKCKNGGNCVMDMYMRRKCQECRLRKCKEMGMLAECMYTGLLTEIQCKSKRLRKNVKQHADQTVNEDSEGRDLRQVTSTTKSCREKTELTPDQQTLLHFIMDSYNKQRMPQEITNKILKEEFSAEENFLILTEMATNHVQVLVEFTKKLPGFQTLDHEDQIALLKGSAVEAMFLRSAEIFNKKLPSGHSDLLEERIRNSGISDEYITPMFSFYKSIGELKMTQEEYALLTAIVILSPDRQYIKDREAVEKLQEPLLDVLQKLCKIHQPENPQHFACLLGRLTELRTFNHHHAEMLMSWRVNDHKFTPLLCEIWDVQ
# How it was run: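 FXR-UAS-bla HEK293T cells (10% dialyzed FBS) preincubated 5-7 h at 37 C, then compounds at up to 92 uM for 16 h at 37 C. CCF4 beta-lactamase read-out after 2 h RT. Normalized to chenodeoxycholic acid (100 uM) and DMSO; Hill fit gave EC50 and efficacy.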
# [9] = molecular target: Glucocorticoid receptor (Homo sapiens) (UniProt P04150); assay: qHTS assay for small molecule agonists of glucocorticoid receptor signaling (AID 588532; active means well fitted curve in the direction sought with a large enough effect in the signal ratio, with a control signal flat; the % refers to the signal ratio); conditions: HeLa MMTV-bla, beta-lactamase ratio, agonist, 18 h; stronger effect = higher value; percent of dexamethasone control, DMSO zero
# Sequence of Glucocorticoid receptor (Homo sapiens) (P04150 whole entry, looked up): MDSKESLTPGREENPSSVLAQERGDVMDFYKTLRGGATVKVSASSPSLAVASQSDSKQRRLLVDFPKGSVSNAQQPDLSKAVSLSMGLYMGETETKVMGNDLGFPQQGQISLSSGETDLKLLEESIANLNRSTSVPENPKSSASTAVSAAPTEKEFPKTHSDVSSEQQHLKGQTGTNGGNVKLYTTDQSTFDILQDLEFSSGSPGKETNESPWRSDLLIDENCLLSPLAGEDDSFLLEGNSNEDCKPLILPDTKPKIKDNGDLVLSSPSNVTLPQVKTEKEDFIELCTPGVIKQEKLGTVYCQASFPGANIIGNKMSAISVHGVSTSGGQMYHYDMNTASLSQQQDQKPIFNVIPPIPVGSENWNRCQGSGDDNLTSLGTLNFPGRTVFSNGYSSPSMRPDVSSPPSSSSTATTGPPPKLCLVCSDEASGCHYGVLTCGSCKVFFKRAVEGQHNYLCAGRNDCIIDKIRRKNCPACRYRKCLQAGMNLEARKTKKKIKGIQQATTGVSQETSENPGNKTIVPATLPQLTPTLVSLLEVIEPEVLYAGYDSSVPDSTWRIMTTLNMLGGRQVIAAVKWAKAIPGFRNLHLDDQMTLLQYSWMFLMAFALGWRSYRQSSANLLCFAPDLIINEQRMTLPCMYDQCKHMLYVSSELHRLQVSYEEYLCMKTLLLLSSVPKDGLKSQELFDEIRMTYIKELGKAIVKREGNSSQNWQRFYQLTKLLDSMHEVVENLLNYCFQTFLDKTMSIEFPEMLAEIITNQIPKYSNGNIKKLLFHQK
# How it was run: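 HeLa GRE-bla reporter cells; 18 h compound exposure at 37 C; 2 h CCF4 loading at room temperature; fluorescence at 460 and 530 nm; EC50 by Hill equation.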
# [10] = S16 Schwann cell PMP22 intronic element firefly luciferase assay (AID 624032); further: nearly all actives have a fitted effect of over 30% in size; further: potency means the concentration at half of the fitted maximal effect
# How it was run: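 Rat S16 Schwann cells stably carrying firefly luciferase driven by a PMP22 intronic element, in 10% FBS, treated 24 h at 37 C. ONE-Glo luminescence normalized to PTC124 control and DMSO (0%); curves classed by r2, magnitude and activity.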
# [11] = S16 Schwann cell PMP22 intronic element beta-lactamase assay (AID 624044; calls by dose curve; further: nearly all actives have a fitted effect of over 15% in size)
# How it was run: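 Rat S16 Schwann cells with beta-Lac driven by a PMP22 intronic element, compound-treated 24 h at 37 °C. LiveBLAzer FRET B/G read: 460 nm normalized to potassium clavulanate vs DMSO; 535 nm FRET as viability; concentration-effect curves classified.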
# [12] = system: AA1029; assay: qHTS profiling for inhibitors of Plasmodium falciparum proliferation (AID 504749); further: nearly all actives have a fitted effect of over 60% in size; further: potency means the concentration at half of the fitted maximal effect; conditions: P. falciparum in erythrocytes, SYBR Green DNA, 72 h; series mostly up to 28.7 µM
# How it was run: (§1)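 P. falciparum-infected erythrocytes (0.3% parasitemia, 2.5% hematocrit) incubated with compound 72 h at 37 C, 5% CO2. Parasite DNA detected by SYBR Green after lysis, overnight at room temperature; normalised to 0.29 uM artemisinin and DMSO.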
# [13] = system: CP260; assay: as above; conditions: P. falciparum in erythrocytes, SYBR Green DNA, 72 h; series mostly up to 28.7 µM
# How it was run: as §1
# [14] = system: CP315; assay: as above; conditions: P. falciparum in erythrocytes, SYBR Green DNA, 72 h; series mostly up to 28.7 µM
# How it was run: as §1
# [15] = system: DIV14; assay: as above; conditions: P. falciparum in erythrocytes, SYBR Green DNA, 72 h; series mostly up to 28.7 µM
# How it was run: as §1
# [16] = system: DIV17; assay: as above; conditions: P. falciparum in erythrocytes, SYBR Green DNA, 72 h; series mostly up to 28.7 µM
# How it was run: as §1
# [17] = system: ICS; assay: as above; conditions: P. falciparum in erythrocytes, SYBR Green DNA, 72 h; series mostly up to 28.7 µM
# How it was run: as §1
# [18] = system: JCK; assay: as above; conditions: P. falciparum in erythrocytes, SYBR Green DNA, 72 h; series mostly up to 28.7 µM
# How it was run: as §1
# [19] = system: N140; assay: as above; conditions: P. falciparum in erythrocytes, SYBR Green DNA, 72 h; series mostly up to 28.7 µM
# How it was run: as §1
# [20] = system: TAB165; assay: as above; conditions: P. falciparum in erythrocytes, SYBR Green DNA, 72 h; series mostly up to 28.7 µM
# How it was run: as §1
structure (smiles),measurement,setting,value
C(=C/c1ccccc1)/CN1CCN(CCOC(c2ccccc2)c2ccccc2)CC1,Potency,[1],inactive
same,outcome,[2],inactive
same,Potency,[3],inactive
CCCCC[C@H]1C(=O)O[C@H](C)[C@H](NC(=O)c2cccc(NC=O)c2O)C(=O)O[C@@H](C)[C@@H]1OC(=O)CC(C)C,remaining parasite growth % (stronger effect = lower value),[4],20.4%
same,"activity, percent of control",[5],8.53%
same,"remaining proliferation (% of control), lower = more inhibition",[6],6.18%
Cc1ccc2cc3c(ccc4ccccc43)c3c2c1CC3,Potency,[7],inactive
same,activation,[8],2.18% (inactive)
same,activation,[9],4.51% (inactive)
O=C(O)c1ccccc1-c1c2cc(Br)c(=O)cc-2oc2[c]([Hg])c(O)c(Br)cc12,Potency,[10],inactive
same,Potency,[11],inactive
same,Potency,[12],inactive
same,Potency,[13],inactive
same,Potency,[14],inactive
same,Potency,[15],inactive
same,Potency,[16],inactive
same,Potency,[17],inactive
same,Potency,[18],inactive
same,Potency,[19],inactive
same,Potency,[20],inactive
CC(C)[C@@]1(NC(=O)[C@H]2CC3c4cccc5[nH]cc(c45)C[C@H]3N(C)C2)O[C@@]2(O)C3CCCN3C(=O)[C@@H](Cc3ccccc3)N2C1=O (stereo partly specified),Potency,[10],5.1 µM (active)
same,Potency,[11],inactive
same,Potency,[12],3.16 µM (active)
same,Potency,[13],3.16 µM (active)
same,Potency,[14],9.53 µM (active)
same,Potency,[15],953 nM (active)
same,Potency,[16],849 nM (active)
same,Potency,[17],447 nM (active)
same,Potency,[18],7.94 µM (active)
same,Potency,[19],447 nM (active)
same,Potency,[20],562 nM (active)
